According to PubChem BioAssay (EPA / NIEHS):
Activity calls are given as the source filed them. Rule for the calls: active = hit-call score of the fitted dose curve at least 0.9, where 1 is the maximum; inactive = score below 0.9.

Assays:
[1] = target: Paired box protein Pax-6 (Homo sapiens) (UniProt P26367); test: ATG_Pax6_CIS: Attagene CIS-FACTORIAL HepG2 Assay for human Paired Box 6 (PAX6) (AID 2282956); conditions: HepG2 CIS-FACTORIAL PAX6 reporter transcription, RNA readout; actives raise or lower the signal
Sequence of Paired box protein Pax-6 (Homo sapiens) (P26367 whole entry, looked up): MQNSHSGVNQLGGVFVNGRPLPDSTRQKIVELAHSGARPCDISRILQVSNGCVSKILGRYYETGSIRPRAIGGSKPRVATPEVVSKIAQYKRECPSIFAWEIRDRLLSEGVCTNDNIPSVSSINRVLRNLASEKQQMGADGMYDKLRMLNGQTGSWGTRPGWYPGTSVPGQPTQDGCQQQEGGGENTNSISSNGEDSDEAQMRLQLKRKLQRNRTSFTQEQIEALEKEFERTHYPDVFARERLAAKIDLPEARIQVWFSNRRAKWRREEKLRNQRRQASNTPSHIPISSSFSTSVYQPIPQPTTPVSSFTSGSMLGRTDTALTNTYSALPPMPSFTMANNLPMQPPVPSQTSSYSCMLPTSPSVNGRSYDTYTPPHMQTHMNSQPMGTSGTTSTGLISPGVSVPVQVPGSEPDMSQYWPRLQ
Summary of the method: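 HepG2 cells transiently transfected with cis-promoter-driven multiplexed reporter units sensing endogenous transcription factor activity; 24 h chemical exposure. Reporter mRNA quantified by RT-PCR, 6-FAM labelling, HpaI digestion and capillary electrophoresis; bidirectional fit versus DMSO baseline.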

[2] = ATG_PXRE_CIS: Attagene CIS-FACTORIAL HepG2 Assay for human Pregnane X Receptor Element (PXRE) (AID 2282957); conditions: HepG2 Attagene CIS-FACTORIAL PXRE reporter, mRNA; actives raise or lower the signal
Summary of the method: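 Cells: HepG2, transiently transfected reporter units under cis promoter control. Exposure: 24 h. Detection: reporter mRNA via RT-PCR/CE fluorescence; bidirectional fitting, DMSO-referenced.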

[3] = ATG_PPRE_CIS: Attagene CIS-FACTORIAL HepG2 Assay for human Peroxisome Proliferator-activated Response Element (PPRE) (AID 2282958); conditions: HepG2 PPRE cis-element reporter, Attagene transcription factor profiling; actives raise or lower the signal
Summary of the method: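 Cells are first transfected transiently with the multiplexed reporter library, then dosed for 24 h. Total RNA is reverse-transcribed, amplified, fluorescently end-labeled and HpaI-cut before capillary electrophoresis; activity is fitted bidirectionally against DMSO controls.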

[4] = ATG_RORE_CIS: Attagene CIS-FACTORIAL HepG2 Assay for human RAR-related Orphan Receptor Element (RORE) (AID 2282959); conditions: HepG2 Attagene cis-factorial RORE reporter, mRNA; actives raise or lower the signal
Summary of the method: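 Cells were HepG2 carrying transfected cis-regulated reporter constructs, dosed for 24 hours. Total RNA was reverse-transcribed and reporter cDNA amplified, fluorescently labeled and sized by capillary electrophoresis. Activity was fitted bidirectionally relative to DMSO.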

[5] = ATG_Sox_CIS: Attagene CIS-FACTORIAL HepG2 Assay for human SRY-box transcription factor (SOX) (AID 2282960); conditions: HepG2 Attagene cis-factorial SOX reporter, mRNA; actives raise or lower the signal
Summary of the method: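 Transient MRTU transfection of HepG2; 24 h compound incubation; TriZol RNA, oligo(dT) RT, PCR, 6-FAM primer extension, HpaI cut, CE. Bidirectional fit, DMSO = baseline.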

[6] = target: Transcription factor Sp1 (Homo sapiens) (UniProt P08047); test: ATG_Sp1_CIS: Attagene CIS-FACTORIAL HepG2 Assay for human Specificity Protein 1 (Sp1) (AID 2282961); conditions: HepG2 Sp1 cis-reporter transcription, actives raise or lower the signal
Sequence of Transcription factor Sp1 (Homo sapiens) (P08047 whole entry, looked up): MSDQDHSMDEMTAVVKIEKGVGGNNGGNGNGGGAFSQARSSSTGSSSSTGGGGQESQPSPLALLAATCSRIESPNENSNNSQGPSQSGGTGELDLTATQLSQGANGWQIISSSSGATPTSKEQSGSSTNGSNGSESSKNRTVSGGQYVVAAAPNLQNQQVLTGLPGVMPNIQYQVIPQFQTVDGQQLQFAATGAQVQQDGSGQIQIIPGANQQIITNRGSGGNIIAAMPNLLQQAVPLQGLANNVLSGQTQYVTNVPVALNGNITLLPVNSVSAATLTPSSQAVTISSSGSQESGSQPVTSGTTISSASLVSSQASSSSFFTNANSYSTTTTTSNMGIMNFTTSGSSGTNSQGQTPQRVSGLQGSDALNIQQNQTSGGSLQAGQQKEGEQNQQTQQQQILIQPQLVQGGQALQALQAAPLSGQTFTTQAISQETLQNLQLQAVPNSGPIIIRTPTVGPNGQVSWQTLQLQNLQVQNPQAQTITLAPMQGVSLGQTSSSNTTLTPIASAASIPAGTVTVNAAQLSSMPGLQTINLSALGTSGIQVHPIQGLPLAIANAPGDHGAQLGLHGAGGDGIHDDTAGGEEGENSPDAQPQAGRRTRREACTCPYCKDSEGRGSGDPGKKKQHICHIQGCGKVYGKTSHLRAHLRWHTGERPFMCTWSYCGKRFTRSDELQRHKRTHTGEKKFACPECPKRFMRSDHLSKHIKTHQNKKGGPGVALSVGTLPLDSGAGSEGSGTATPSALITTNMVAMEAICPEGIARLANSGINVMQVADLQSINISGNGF
Summary of the method: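 Endogenous Sp1 activity was gauged in human liver HepG2 cells bearing transfected reporter units under a cis-regulating promoter. After 24 h dosing, reporter mRNA was quantified by RT-PCR with capillary electrophoresis, and activity fitted bidirectionally versus DMSO.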

[7] = ATG_SREBP_CIS: Attagene CIS-FACTORIAL HepG2 Assay for human Sterol Regulatory Element Binding (SREBP) (AID 2282962); conditions: HepG2 Attagene cis-factorial SREBP reporter, mRNA; actives raise or lower the signal
Summary of the method: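 HepG2 cells transiently transfected with multiplexed cis-promoter reporter units sensing endogenous transcription factors; reporter mRNA measured 24 h after dosing by RT-PCR, 6-FAM labeling, HpaI digestion and capillary electrophoresis. Bidirectional fit versus DMSO.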

[8] = target: Signal transducer and activator of transcription 3 (Homo sapiens) (UniProt P40763); test: ATG_STAT3_CIS: Attagene CIS-FACTORIAL HepG2 Assay for human Signal Transducer and Activator of Transcription 3 (STAT3) (AID 2282963); conditions: HepG2, Attagene cis-factorial STAT3 reporter transcription; actives raise or lower the signal
Sequence of Signal transducer and activator of transcription 3 (Homo sapiens) (P40763 whole entry, looked up): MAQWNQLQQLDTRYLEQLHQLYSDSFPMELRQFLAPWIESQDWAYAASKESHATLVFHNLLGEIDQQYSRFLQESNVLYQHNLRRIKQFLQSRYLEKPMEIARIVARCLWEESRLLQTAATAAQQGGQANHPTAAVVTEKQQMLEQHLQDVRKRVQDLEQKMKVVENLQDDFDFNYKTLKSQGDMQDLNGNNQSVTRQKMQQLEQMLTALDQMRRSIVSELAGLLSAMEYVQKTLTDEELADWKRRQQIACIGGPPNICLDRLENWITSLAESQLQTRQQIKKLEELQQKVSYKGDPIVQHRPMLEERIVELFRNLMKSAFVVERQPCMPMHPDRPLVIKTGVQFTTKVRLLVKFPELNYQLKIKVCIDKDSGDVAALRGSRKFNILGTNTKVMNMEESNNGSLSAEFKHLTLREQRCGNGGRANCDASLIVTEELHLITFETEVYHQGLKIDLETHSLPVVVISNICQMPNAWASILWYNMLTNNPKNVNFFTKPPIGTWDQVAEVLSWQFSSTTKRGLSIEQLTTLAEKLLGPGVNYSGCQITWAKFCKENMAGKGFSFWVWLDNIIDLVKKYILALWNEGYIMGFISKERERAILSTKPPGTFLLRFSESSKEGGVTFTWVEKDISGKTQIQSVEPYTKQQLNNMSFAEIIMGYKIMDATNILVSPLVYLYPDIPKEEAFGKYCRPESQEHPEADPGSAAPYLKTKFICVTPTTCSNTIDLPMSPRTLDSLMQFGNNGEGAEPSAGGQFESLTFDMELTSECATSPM
Summary of the method: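 Values derive from bidirectional fits relative to DMSO of reporter mRNA levels, measured by RT-PCR with capillary electrophoresis, in HepG2 cells carrying transiently transfected cis-regulated reporter units and exposed 24 h.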

[9] = ATG_TA_CIS: Attagene CIS-FACTORIAL HepG2 Assay for human TA Basal Promoter (AID 2282964); conditions: HepG2 Attagene CIS-factorial TA basal promoter reporter; actives raise or lower the signal
Summary of the method: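 HepG2 cells transiently transfected with multiple reporter units under cis promoter elements, reporting endogenous transcription factor activity; this endpoint tracks the TA basal promoter as background control. Reporter mRNA after 24 h dosing measured by RT-PCR/capillary electrophoresis; bidirectional fits versus DMSO.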

[10] = ATG_TCF_b_cat_CIS: Attagene CIS-FACTORIAL HepG2 Assay for human T-Cell-Factor with beta-catenin (TCF/b-cat) (AID 2282965); conditions: HepG2 TCF/beta-catenin cis-reporter transcription, actives raise or lower the signal
Summary of the method: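 Cells of the HepG2 line carry transiently transfected reporter units whose promoters respond to endogenous factors. Twenty-four hours post-dosing, reporter mRNA induction is measured by fluorescent RT-PCR and capillary electrophoresis, with DMSO as baseline.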

OCC(CO)n1cnc(-c2ccc(F)cc2)c1-c1ccnc(Oc2ccccc2)n1
outcome [1]: inactive | AC50 [2]: 7.89 µM (active) | AC50 [3]: 0.357 µM (active) | outcome [4]: inactive | outcome [5]: inactive | outcome [6]: inactive | outcome [7]: inactive | outcome [8]: inactive | outcome [9]: inactive | outcome [10]: inactive

O=C1NC(=O)C(c2ccccc2)(c2ccccc2)N1
outcome [1]: inactive | outcome [2]: inactive | outcome [3]: inactive | outcome [4]: inactive | outcome [5]: inactive | outcome [7]: inactive | outcome [8]: inactive | outcome [9]: inactive | outcome [10]: inactive

CCc1nc(N)nc(N)c1-c1ccc(Cl)cc1
AC50 [1]: 46 µM (active) | outcome [2]: inactive | AC50 [3]: 26.8 µM (active) | AC50 [4]: 42.5 µM (active) | outcome [5]: inactive | outcome [7]: inactive | outcome [8]: inactive | AC50 [9]: 100 µM (active) | AC50 [10]: 60.1 µM (active)

O=C1CCCCC1
outcome [1]: inactive | outcome [2]: inactive | outcome [3]: inactive | outcome [4]: inactive | outcome [5]: inactive | outcome [6]: inactive | outcome [7]: inactive | outcome [8]: inactive | outcome [9]: inactive | outcome [10]: inactive

O=C(Oc1ccccc1)c1cccc(C(=O)Oc2ccccc2)c1
outcome [1]: inactive | outcome [2]: inactive | AC50 [3]: 104 µM (active) | outcome [4]: inactive | outcome [5]: inactive | outcome [6]: inactive | outcome [7]: inactive | outcome [8]: inactive | outcome [9]: inactive | outcome [10]: inactive

CC(C)NCC(O)c1ccc(O)c(O)c1 (stereo not given)
outcome [1]: inactive | AC50 [2]: 52.4 µM (active) | outcome [3]: inactive | outcome [4]: inactive | outcome [5]: inactive | outcome [6]: inactive | outcome [7]: inactive | outcome [8]: inactive | outcome [9]: inactive | outcome [10]: inactive

CC1(C)C(=O)NC(=O)N1CO
outcome [1]: inactive | outcome [2]: inactive | outcome [3]: inactive | outcome [4]: inactive | outcome [5]: inactive | outcome [6]: inactive | AC50 [7]: 150 µM (active) | outcome [8]: inactive | outcome [9]: inactive | outcome [10]: inactive

CN(C)CCCN(C)CCCN(C)C
outcome [1]: inactive | AC50 [2]: 25.6 µM (active) | outcome [3]: inactive | outcome [4]: inactive | outcome [5]: inactive | outcome [6]: inactive | outcome [7]: inactive | outcome [8]: inactive | outcome [9]: inactive | outcome [10]: inactive

C=CCc1ccc(OC)c(OC)c1
outcome [1]: inactive | AC50 [2]: 100 µM (active) | outcome [3]: inactive | outcome [4]: inactive | outcome [5]: inactive | outcome [6]: inactive | outcome [7]: inactive | outcome [8]: inactive | outcome [9]: inactive | outcome [10]: inactive

CCCCOC(=O)CCCCC(=O)OCCCC
outcome [1]: inactive | outcome [2]: inactive | outcome [3]: inactive | outcome [4]: inactive | outcome [5]: inactive | outcome [7]: inactive | outcome [8]: inactive | outcome [9]: inactive | outcome [10]: inactive

C#CC(O)C(CC)CCCC (stereo not given)
outcome [1]: inactive | AC50 [2]: 15 µM (active) | outcome [4]: inactive | outcome [5]: inactive | AC50 [6]: 154 µM (active) | outcome [7]: inactive | outcome [8]: inactive | outcome [9]: inactive | AC50 [10]: 67.9 µM (active)

COC(=O)CCCC(=O)OC
outcome [1]: inactive | outcome [2]: inactive | outcome [4]: inactive | outcome [5]: inactive | outcome [7]: inactive | outcome [8]: inactive | outcome [9]: inactive | outcome [10]: inactive

CCCCCCCCCCCCCCOS(=O)(=O)O
outcome [1]: inactive | outcome [2]: inactive | outcome [3]: inactive | outcome [5]: inactive | outcome [7]: inactive | outcome [8]: inactive | outcome [9]: inactive | outcome [10]: inactive

CCCCc1nc2cccnc2n1Cc1ccc(-c2ccccc2-c2nnn[nH]2)cc1
outcome [1]: inactive | AC50 [2]: 27.2 µM (active) | outcome [4]: inactive | outcome [5]: inactive | outcome [7]: inactive | outcome [8]: inactive | outcome [9]: inactive | outcome [10]: inactive

CCc1cc(C2=C(C(=O)O)N(c3ccccc3C(F)(F)F)S(=O)(=O)c3ccccc32)cc2c1OCO2
outcome [1]: inactive | AC50 [2]: 2.14 µM (active) | outcome [4]: inactive | outcome [5]: inactive | AC50 [7]: 26.6 µM (active) | outcome [8]: inactive | outcome [9]: inactive | AC50 [10]: 122 µM (active)

O=C(O)CN(CC(=O)O)CC(=O)O
outcome [1]: inactive | outcome [3]: inactive | outcome [4]: inactive | outcome [5]: inactive | outcome [6]: inactive | outcome [7]: inactive | outcome [8]: inactive | outcome [9]: inactive | outcome [10]: inactive

CC(C)(C)c1ccccc1
outcome [1]: inactive | outcome [2]: inactive | outcome [4]: inactive | outcome [5]: inactive | outcome [6]: inactive | outcome [7]: inactive | outcome [8]: inactive | outcome [9]: inactive | outcome [10]: inactive

CCCCC(CC)COC(=O)CCCCCCCC(=O)OCC(CC)CCCC (stereo not given)
outcome [1]: inactive | outcome [2]: inactive | outcome [5]: inactive | outcome [7]: inactive | outcome [8]: inactive | outcome [9]: inactive | outcome [10]: inactive

Nc1nc(=S)c2[nH]cnc2[nH]1
outcome [1]: inactive | AC50 [2]: 100 µM (active) | outcome [4]: inactive | outcome [5]: inactive | outcome [6]: inactive | outcome [7]: inactive | outcome [8]: inactive | outcome [9]: inactive | outcome [10]: inactive

CC(C)OC(=O)C(C)(C)Oc1ccc(C(=O)c2ccc(Cl)cc2)cc1
AC50 [1]: 27.7 µM (active) | AC50 [2]: 12.3 µM (active) | AC50 [4]: 27.5 µM (active) | outcome [5]: inactive | outcome [6]: inactive | outcome [7]: inactive | outcome [8]: inactive | AC50 [9]: 22.6 µM (active) | outcome [10]: inactive

Cc1occc(=O)c1O
outcome [1]: inactive | outcome [2]: inactive | outcome [4]: inactive | outcome [5]: inactive | outcome [6]: inactive | outcome [7]: inactive | outcome [8]: inactive | outcome [9]: inactive | outcome [10]: inactive
